Results published in PubChem BioAssay (EPA / NIEHS).
Records with an inconclusive call do not appear. More than one record can exist for a structure, and the calls need not agree. Calls of active or inactive are those of the source. The calls were made as follows: active = hit-call score of the fitted dose curve at least 0.9, where 1 is the maximum; inconclusive = response in the unintended direction; inactive = score below 0.9.

The compounds below were run on xenobiotic metabolism (CYP1A2), CYP1A2 (gene 1544) (assay: CLD_CYP1A2_48hr: CellzDirect (CLD) Gene Expression Assay for xenobiotic metabolism (CYP1A2) at 48 hours (AID 2283703)).
Procedure: CLD_48hr is a cell-based, multiplexed-readout assay that uses hepatocyte, a human liver primary cell, with measurements taken at 48 hours after chemical dosing in a 96-well plate.CLD_CYP1A2_48hr is one of 16 assay component(s) measured or calculated from the CLD_48hr assay. It is designed to make measurements of mRNA induction, a form of inducible reporter, as detected with chemiluminescence signals by Quantitative Nuclease Protection Assay (qNPA) technology.Data from the assay component CLD_CYP1A2_48hr was analyzed at the endpoint, CLD_CYP1A2_48hr, in the positive analysis fitting direction relative to DMSO as the negative control and baseline of activity. Using a type of inducible reporter, gain-of-signal activity can be used to understand changes in the reporter gene as they relate to the gene CYP1A2. Furthermore, this assay endpoint can be referred to as a primary readout. To generalize the intended target to other relatable targets, this assay endpoint is annotated to the cyp intended target family, where subfamily is xenobiotic metabolism.
Human hepatocyte cultures were treated daily for two consecutive days with fresh dosing solutions containing appropriate concentrations of the 320 ToxCast chemicals (chemical identities were blinded to CellzDirect and other ToxCast collaborators), vehicle control (0.2% DMSO), and positive control inducers as summarized in Table 1. Due to the large number of treatment groups and chemicals examined, the ToxCast chemicals were divided into two groups (spanning two independent cultures of hepatocytes from separate donor preparations (Hu778: ToxCast plates 1 and 2; Hu776: ToxCast plates 3 and 4). Each preparation of human hepatocyte cultures was treated with respective vehicle control, medium only control, set of six positive controls/reference chemicals for the five hepatic receptor pathways, and a subset of eight of the ToxCast chemicals (indoxacarb, pyrithiobac-sodium, norflurazon, cyhalofop-butyl, methomyl, thiram, acetochlor, and propiconazole). These replicate data, coupled with internal replicates designed within the blinded ToxCast chemical library, provided additional data to evaluate interindividual differences between hepatocyte preparations and their potential impact on chemical profiles.Cell morphology and integrity were evaluated using phase-contrast microscopy as an indicator of hepatocyte cell health (Tyson & Green, 1987). Cultures for each treatment group (i.e., media, vehicle [0.2% DMSO], positive control inducers [multiple concentrations], and the ToxCast chemicals [multiple concentrations]) were observed and cell morphology was assessed relative to vehicle control cultures at each harvest time point (0, 6, 24, or 48 h). […] Images were evaluated at the conclusion of the study to assess changes in cell integrity and account for the effects of chemical exposure on uncharacteristic changes in concentration-dependent gene expression profiles. The results from these determinations of apparent cytotoxicity were annotated (yes/no) alongside the corresponding qNPA data for reference.At the conclusion of each treatment period, hepatocyte cultures (96-well) were washed with 1 volume of HBSS, lysed by addition of 25 ul ArrayPlate lysis buffer (HTG, Tucson, AZ), and 70 ul/well of Denaturation Oil, denatured by incubation at 95C for 10 min, and frozen at approximately -70C until analysis by nuclease protection assay (qNPA) (Roberts et al., 2007). For qNPA analysis, cell lysates were thawed at 50C for approximately 30 min, qNPA probes were added, and samples were incubated at 95C for 10 min to begin the detection process by denaturing the target RNA, dissociating the duplexes and secondary structure hybridization. At the conclusion of the hybridization period, S1 nuclease reagent was added to each sample to digest all nonprotected nucleotides at 50C for 60-90 min. […]

Compound	AC50	outcome
CCCCC(CC)CN1C(=O)C2C3C=CC(C3)C2C1=O (stereo not given)	12.6 µM (active)	
C#CCOC(=O)[C@@H](C)Oc1ccc(Oc2ncc(Cl)cc2F)cc1		inactive
CC1(C)C(C=C(Cl)Cl)C1C(=O)OCc1cccc(Oc2ccccc2)c1 (stereo not given)	9.51 µM (active)	
COCCO		inactive
CSC(=O)c1cccc2nnsc12	9.55 µM (active)	
COC(=O)c1ccc(I)cc1S(=O)(=O)NC(=O)Nc1nc(C)nc(OC)n1	20 µM (active)	
COC(=O)c1c(Cl)nn(C)c1S(=O)(=O)NC(=O)Nc1nc(OC)cc(OC)n1	1.13 µM (active)	
CCCCCOC(=O)COc1cc(N2C(=O)C3=C(CCCC3)C2=O)c(F)cc1Cl		inactive
CCNc1nc(N)nc(Cl)n1	3.97 µM (active)	
COC(=O)c1ccccc1S(=O)(=O)NC(=O)Nc1nc(OC(F)F)cc(OC(F)F)n1	11 µM (active)	
CCOC(=O)NCCOc1ccc(Oc2ccccc2)cc1		inactive
CCCOC(=O)NCCCN(C)C		inactive
CCN(Cc1c(F)cccc1Cl)c1c([N+](=O)[O-])cc(C(F)(F)F)cc1[N+](=O)[O-]	0.565 µM (active)	
CCCN(CCC)C(=O)SCC	6.32 µM (active)	inactive
CCSC(=O)N(CC(C)C)CC(C)C		inactive
CCOC(=O)C(C)Oc1ccc(Oc2cnc3cc(Cl)ccc3n2)cc1 (stereo not given)		inactive
CCC(C)OC(=O)N1CCCCC1CCO (stereo not given)		inactive
COC(=O)c1ccc(CNS(C)(=O)=O)cc1S(=O)(=O)NC(=O)Nc1nc(OC)cc(OC)n1		inactive
COC(=O)c1ccccc1C(=O)O		inactive
CCOC(=O)[C@H](C)Oc1ccc(Oc2nc3ccc(Cl)cc3o2)cc1	20 µM (active)	

Compound	AC50	outcome
O=C(Nc1ccc([N+](=O)[O-])cc1Cl)c1cc(Cl)ccc1O	0.549 µM (active)	
CCOC(=O)C(C)Oc1ccc(Oc2nc3ccc(Cl)cc3o2)cc1 (stereo not given)		inactive
COc1c(Cl)ccc(Cl)c1C(=O)O		inactive
c1ccc(Nc2ccccc2)cc1	4.82 µM (active)	
OB(O)O		inactive
COC(=O)c1cccc(C)c1S(=O)(=O)NC(=O)Nc1nc(OCC(F)(F)F)nc(N(C)C)n1	5.82 µM (active)	
c1ccc2[nH]c(-c3cscn3)nc2c1	1.36 µM (active)	
CCN(CC)C(=O)c1cccc(C)c1		inactive
CC(C)(C)[C@@H](O)[C@@H](Cc1ccc(Cl)cc1)n1cncn1	3.97 µM (active)	
N#CSCSc1nc2ccccc2s1	2.82 µM (active)	
CCCN(CCC)c1c([N+](=O)[O-])cc(C(F)(F)F)c(N)c1[N+](=O)[O-]	2.63 µM (active)	
CCCCOC(=O)[C@@H](C)Oc1ccc(Oc2ccc(C(F)(F)F)cn2)cc1		inactive
CN(C)C(=O)Nc1ccc(Cl)c(Cl)c1	11.9 µM (active)	
CCCCOCCOCCOCc1cc2c(cc1CCC)OCO2	5.82 µM (active)	
CCCCC(CC)COC(=O)c1ccccc1C(=O)O (stereo not given)		inactive
CCOC(=O)COc1cc(-n2ncc(C(F)(F)F)c(C)c2=O)c(F)cc1Cl		inactive
O=C(O)C1(C(=O)Nc2ccc(Cl)cc2Cl)CC1		inactive
CCCCCCC(C)OC(=O)COc1nc(F)c(Cl)c(N)c1Cl (stereo not given)		inactive
CCCOC(=O)c1ccc(C(=O)OCCC)nc1		inactive
